A number with no mark means an inactive call. Results filed as inconclusive are left out. Where a call stands in place of a potency, no number is given. Calls of active or inactive are those of the source. Unless noted, calls come from the whole dose curve; as a rule, active = well fitted curve in the direction sought with a large enough effect in the repeat runs; inconclusive = weak or mixed curves; inactive = no such curve, though single readings can be large; an effect the other way counts as inactive or inconclusive.
Key:
[1] = qHTS assay to identify small molecule antagonists of the estrogen related receptor (ERR) signaling pathway from Tox21 library - cell viability counter screen (AID 1224834); note: nearly all actives have a fitted effect of over 30% in size
Outline: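 Multiplexed viability counter screen in ERR cells: 17.5 h compound exposure at 37 C, CellTiter-Fluor added, 30 min at 37 C/5% CO2, fluorescence read.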

[2] = molecular target: Luciferin 4-monooxygenase (Photinus pyralis) (UniProt P08659); assay: qHTS assay to identify small molecule inhibitors of firefly luciferase (AID 1224835); note: series mostly up to about 120 µM; nearly all actives have a fitted effect of over 25% in size
Outline: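 Inhibition of purified Photinus luciferase is measured by luminescence. Substrate levels (D-luciferin, ATP) sit at their KM values. Each compound is tested in a concentration series.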

[3] = qHTS assay to identify small molecule agonists of the constitutive androstane receptor (CAR) signaling pathway - cell viability counter screen (AID 1224836); note: series mostly up to about 92 µM; nearly all actives have a fitted effect of over 45% in size
Outline: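 23 h treatment, 37 C, 5% CO2. Cell line: HepG2 stably expressing hCAR with a CYP2B6-2.2kb construct. Co-treatment: PK11195, 0.75 uM final. Read-out: CellTiter-Fluor fluorescence intensity.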

[4] = qHTS assay to identify small molecule antagonists of the constitutive androstane receptor (CAR) signaling pathway - cell viability counter screen (AID 1224837); note: series mostly up to about 92 µM; nearly all actives have a fitted effect of over 45% in size
Outline: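 Read-out: CellTiter-Fluor fluorescence after 23 hr at 37 C/5% CO2. Cells: HepG2 double-stable for hCAR and CYP2B6-2.2kb. Compounds tested at 15 concentrations in the presence of CITCO, final concentration 50 nM.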

[5] = molecular target: Nuclear receptor subfamily 1 group I member 3 (Homo sapiens) (UniProt Q14994); assay: qHTS assay to identify small molecule antagonists of the constitutive androstane receptor (CAR) signaling pathway (AID 1224838);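 note: HepG2 cells stably expressing hCAR with CYP2B6 luciferase reporter stimulated by CITCO; nearly all actives have a fitted effect of over 40% in size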; note: potency is the fitted concentration of half-maximal effect
Outline: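 Read-out: ONE-Glo luciferase luminescence after 30 min at room temperature. HepG2-CYP2B6-hCAR double-stable cells, compounds in 15-point titration plus 50 nM CITCO final, 24 h at 37 C/5% CO2.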

[6] = molecular target: Nuclear receptor subfamily 1 group I member 3 (Homo sapiens) (UniProt Q14994); assay: qHTS assay to identify small molecule agonists of the constitutive androstane receptor (CAR) signaling pathway (AID 1224839);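 note: HepG2 cells stably carrying human CAR and a CYP2B6 luciferase reporter; series mostly up to about 92 µM; nearly all actives have a fitted effect of over 15% in size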
Outline: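 Compounds tested at 15 concentrations on HepG2 cells stably harbouring hCAR and CYP2B6-2.2kb reporter constructs, co-treated with PK11195 (0.75 uM final), 24 h at 37 C; luminescent reporter signal quantified.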

[7] = qHTS assay to identify small molecule antagonists of the estrogen related receptor signaling pathway with the pleiotropic PPARgamma coactivator (PGC) from Tox21 10K library - cell viability counter screen (AID 1224840; active = well fitted cell-killing curve with a large enough effect in the repeat runs, not every such curve was filed as active; note: nearly all actives have a fitted effect of over 40% in size)
Outline: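 Fluorescence read-out of CellTiter-Fluor viability reagent, added after cells had been exposed to compound in DMSO for 17.5 h at 37 C; 30 min development at 37 C/5% CO2. Cells: PGC/ERR line, 2,000/well.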

[8] = qHTS assay to identify small molecule agonists of H2AX (AID 1224845; active = well fitted activation curve with a large enough effect in the signal ratio in the repeat runs, not every such curve was filed as active; the % refers to the signal ratio)
Outline: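 Phospho-H2AX Ser139 measured by HTRF (ex 320 nm; em 665 and 620 nm) after 24 hr antibody incubation. Compounds, 15 concentrations, 0.76% DMSO, were applied to CHO-K1 cells for 3hr at 37C before lysis.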

[9] = qHTS assay to identify small molecule agonists of the hypoxia (HIF-1) signaling pathway (AID 1224846; active = well fitted activation curve with a large enough effect in the signal ratio in the repeat runs, not every such curve was filed as active; the % refers to the signal ratio)
Outline: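 Beta-lactamase FRET read-out (CCF4-AM substrate) from ME-180 cells carrying an HRE-driven bla reporter, after 17 hrs compound exposure at 37C/5% CO2. Cells were seeded at 2,000 per well in 0.5% dialyzed FBS medium and preincubated 5 hrs.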

[10] = qHTS RealTime-Glo MT Cell Viability Assay in HepG2 cells - 24 hour (AID 1224867); note: nearly all actives have a fitted effect of over 50% in size
Outline: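 Tox21 10K library screened in qHTS format on HepG2 cells carrying RealTime-Glo reagents. Compounds were added after a 5 h preincubation, and the luminescent signal from continuous culture was measured repeatedly during 40 h treatment.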

[11] = qHTS RealTime-Glo MT Cell Viability Assay in HEK293 cells - 32 hour (AID 1224868); note: top concentration of the series differs between compounds; nearly all actives have a fitted effect of over 50% in size
Outline: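 Luminescence generated by NanoLuc from substrate produced by living HEK293 cells served as the viability signal. Each value reflects the reading at its stated time point during continuous 40 h compound exposure at 37 C.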

[12] = A CellTox Green Cytotoxicity Assay to monitor cytotoxicity in HEK293 cells - 0 hour (AID 1224869); note: nearly all actives have a fitted effect of over 50% in size
Outline: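 Read-out: fluorescence of a cell-impermeant cyanine dye staining DNA of dead cells, proportional to cytotoxicity. HEK293, 600 cells/well with reagent, compound (23 nL DMSO) added after 5 h; reads at 0, 8, 16, 24, 32, 40 h.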

[13] = qHTS assay to identify small molecule agonists of H2AX - cell viability counter screen (AID 1224847; calls by dose curve; note: top concentration of the series differs between compounds; nearly all actives have a fitted effect of over 30% in size)
Outline: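 Compounds tested at 15 concentrations were incubated 3 hr at 37C with wild-type CHO-K1 cells; cellular ATP-based luminescence (CellTiter-Glo) indicated viability.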

[14] = molecular target: Thyrotropin receptor (Homo sapiens) (UniProt P16473); assay: qHTS assay to identify small molecule agonists of the thyroid stimulating hormone receptor (TSHR) signaling pathway (AID 1224843; calls by dose curve; note: nearly all actives have a fitted effect of over 45% in size)
Outline: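 Agonist activity read as cAMP rise via d2/cryptate HTRF competition, 1 h room-temperature detection, in HEK293 cells expressing TSHR. Fifteen-point titrations, each run in triplicate, with a 30 min room-temperature incubation beforehand.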

[15] = qHTS assay to identify small molecule agonists of the hypoxia (HIF-1) signaling pathway - cell viability counter screen (AID 1224844; calls by dose curve; note: nearly all actives have a fitted effect of over 50% in size)
Outline: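 CellTiter-Glo luminescence read-out, 30 min RT, taken in the same wells as the beta-lactamase HRE reporter assay; HRE-bla ME-180 cells, 0.5% dialyzed FBS, 17 hr compound treatment at 37C, 5% CO2.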

Chain of Thyrotropin receptor (Homo sapiens) (P16473 whole entry, looked up): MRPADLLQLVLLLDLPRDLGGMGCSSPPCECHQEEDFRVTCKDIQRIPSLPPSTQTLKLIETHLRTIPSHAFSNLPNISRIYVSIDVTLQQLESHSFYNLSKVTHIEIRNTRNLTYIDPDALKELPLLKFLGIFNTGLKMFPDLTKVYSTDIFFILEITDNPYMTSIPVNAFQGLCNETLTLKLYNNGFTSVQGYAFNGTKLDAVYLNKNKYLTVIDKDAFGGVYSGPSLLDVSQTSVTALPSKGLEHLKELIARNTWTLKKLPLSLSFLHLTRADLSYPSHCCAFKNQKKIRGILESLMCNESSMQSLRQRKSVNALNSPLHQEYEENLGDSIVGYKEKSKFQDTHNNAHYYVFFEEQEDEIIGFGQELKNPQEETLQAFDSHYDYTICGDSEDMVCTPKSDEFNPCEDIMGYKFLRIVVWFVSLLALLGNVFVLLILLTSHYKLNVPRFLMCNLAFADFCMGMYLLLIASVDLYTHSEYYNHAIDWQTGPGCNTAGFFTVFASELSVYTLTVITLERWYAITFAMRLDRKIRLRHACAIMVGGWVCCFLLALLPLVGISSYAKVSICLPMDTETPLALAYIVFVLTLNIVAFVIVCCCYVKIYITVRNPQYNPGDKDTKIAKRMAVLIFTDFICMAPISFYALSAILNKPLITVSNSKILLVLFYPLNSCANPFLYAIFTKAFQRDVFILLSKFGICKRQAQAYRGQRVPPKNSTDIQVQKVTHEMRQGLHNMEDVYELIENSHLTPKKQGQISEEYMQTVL
Chain of Luciferin 4-monooxygenase (Photinus pyralis) (P08659 whole entry, looked up): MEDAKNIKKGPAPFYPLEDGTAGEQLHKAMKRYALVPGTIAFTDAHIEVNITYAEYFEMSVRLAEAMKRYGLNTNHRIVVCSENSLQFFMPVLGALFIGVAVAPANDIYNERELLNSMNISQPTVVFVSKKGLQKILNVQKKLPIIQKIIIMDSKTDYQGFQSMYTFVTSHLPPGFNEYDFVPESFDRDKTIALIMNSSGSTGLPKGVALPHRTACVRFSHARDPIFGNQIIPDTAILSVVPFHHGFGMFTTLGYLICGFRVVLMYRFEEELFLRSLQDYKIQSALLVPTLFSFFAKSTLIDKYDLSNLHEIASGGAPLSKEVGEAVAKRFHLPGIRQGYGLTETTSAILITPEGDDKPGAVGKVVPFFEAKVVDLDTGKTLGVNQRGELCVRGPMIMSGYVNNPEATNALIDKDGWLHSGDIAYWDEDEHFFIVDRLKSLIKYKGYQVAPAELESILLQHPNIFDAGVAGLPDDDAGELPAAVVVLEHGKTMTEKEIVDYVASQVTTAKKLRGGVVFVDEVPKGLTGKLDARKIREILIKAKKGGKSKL
Chain of Nuclear receptor subfamily 1 group I member 3 (Homo sapiens) (Q14994 whole entry, looked up): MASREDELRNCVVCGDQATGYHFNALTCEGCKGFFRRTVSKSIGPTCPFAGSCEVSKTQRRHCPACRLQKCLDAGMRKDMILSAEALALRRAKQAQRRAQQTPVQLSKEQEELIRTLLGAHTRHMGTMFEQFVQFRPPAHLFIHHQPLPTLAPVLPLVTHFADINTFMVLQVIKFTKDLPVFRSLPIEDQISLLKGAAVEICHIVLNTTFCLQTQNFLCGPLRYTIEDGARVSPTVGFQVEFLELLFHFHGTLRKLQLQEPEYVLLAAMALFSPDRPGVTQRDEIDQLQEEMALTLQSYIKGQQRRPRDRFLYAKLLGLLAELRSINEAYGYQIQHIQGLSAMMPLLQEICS

Row | SMILES | Potency [1] | Potency [2] | outcome [3] | outcome [4] | Potency [5] | Potency [6] | outcome [7] | outcome [8] | outcome [9] | outcome [10] | Potency [11] | Potency [12] | Potency [13] | outcome [14] | Potency [15]
1 | OCCCCCCO | inactive | inactive | inactive | inactive | inactive | inactive | inactive | inactive | inactive | inactive | inactive | inactive |  |  | 
2 | COc1cc(C)cc(O)c1 | inactive | inactive | inactive | inactive | inactive | inactive | inactive |  | inactive | inactive | inactive | inactive | inactive |  | 
3 | CCOC(=O)Nc1ccc2c(c1)N(C(=O)CCN1CCOCC1)c1ccccc1S2 | inactive | inactive | inactive | inactive | 1.19 µM (active) | inactive | inactive | inactive | inactive |  | inactive | inactive | inactive | inactive | inactive
4 | COCCOC(=O)CC#N | inactive | inactive | inactive | inactive | inactive | inactive | inactive | inactive | inactive |  | inactive | inactive |  | inactive | inactive
5 | CC1=CCC2C(C1)C2(C)C (stereo not drawn) | inactive | inactive | inactive | inactive | inactive | inactive | inactive | inactive | inactive |  | inactive | inactive | inactive |  | 
6 | CO[Si](CCCNCCC[Si](OC)(OC)OC)(OC)OC | inactive | inactive | inactive | inactive | inactive | inactive | inactive | inactive | inactive | inactive | inactive | inactive |  | inactive | 
7 | C=CCOCC(O)CS(=O)(=O)O (stereo not drawn) | inactive | inactive | inactive | inactive | inactive | inactive | inactive |  | inactive | inactive |  | inactive |  | inactive | inactive
8 | CCCCCCCCCCCCCCCCCCOCC(O)CO (stereo not drawn) | inactive | inactive | inactive | inactive | inactive | inactive | inactive |  | inactive | inactive | inactive | inactive | inactive | inactive | inactive
9 | NS(=O)(=O)c1cc2c(cc1Cl)NC(CSCc1ccccc1)=NS2(=O)=O | inactive | inactive | inactive | inactive | inactive | inactive | inactive | inactive |  | inactive | inactive | inactive | inactive | inactive | inactive
10 | C#CC(O)CCCCC (stereo not drawn) | inactive | inactive | inactive | inactive | inactive | inactive |  |  | inactive |  | inactive | inactive | inactive | inactive | inactive

From PubChem BioAssay (Tox21)
